# This is one part of a sample in which hits are shown more often than they occur.
# Dicer inh: blocks human Dicer maturation of pre-miR-21. cat-ELCCA pre-miR-21 Dicer processing, chemiluminescence; hits give high values. z-score at 25 µM. 47,000 tested, 6% active. AID 1347074; in the data active = z-score above about 3, passing the limit was not always enough;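 note: plate controls were vehicle for no effect and no enzyme for full effect; higher signal means more uncleaved substrate so more Dicer inhibition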
# Starred values were filed as active, the others as inactive.
SMILES,Dicer inh
C=CCNC(=S)Nc1sc2c(c1C(=O)OCC)CCN(C(=O)OCC)C2,-3.5
Cn1c(Sc2ncc(C#N)c(N)n2)nnc1-c1ccncc1,1.5
COc1cccc(C(O)c2nccn2C)c1OC (stereo unspecified),3.1
C[C@@H](c1ccccc1)N1C(=O)CC[C@H]2CC(=O)CC[C@@H]21,-0.22
CCNC(=O)C(Cc1ccccc1)NC(=O)OC(C)(C)C (stereo unspecified),-0.56
Cn1cc(Cl)c(/C=C(\C#N)S(=O)(=O)c2ccccc2)n1,0.91
NNC(=O)Cn1nc2n(c1=O)-c1ccccc1SC2,4.1*
CCOC(=O)c1cnn(-c2ccc([N+](=O)[O-])cc2)c1-n1cccc1,-0.86
O=C(CN1C(=O)/C(=C\c2ccc(OCc3ccccc3)cc2)N=C1c1ccccc1)c1cccs1,-1.9
CC1(C)CC(=O)C2=C(C1)NC1=C(C(=O)c3ccccc31)C2c1ccc([N+](=O)[O-])o1 (stereo unspecified),5.5*
Nc1[nH]nc2nc(-c3ccccc3)c3c(c12)CCC3,0.72
O=C(CNC1CCCCC1)Nc1cc(Cl)cc(Cl)c1,-0.25
O=C(O/N=C/c1ccc2c(c1)OCO2)C1c2ccccc2Oc2ccccc21,-0.76
CNC(=O)C(=O)c1c(-c2ccc(Br)cc2)[nH]c2ccccc12,-0.49
CC1=CCC2C(=O)N(c3ncccn3)C(=O)C2C1 (stereo unspecified),3.7*
CN(C)CN1C(=O)c2ccccc2C1=O,0.12
CC1=C(C(=O)OCCOc2ccccc2)C(c2cccnc2)C2=C(CC(C)(C)CC2=O)N1 (stereo unspecified),3.5*
O=S(=O)(NC1CCN(Cc2ccccc2)CC1)c1cccc(C(F)(F)F)c1,3*
Cc1ccc(C(=O)CC2(O)C(=O)N(CCc3ccccc3)c3ccc(Cl)cc32)o1 (stereo unspecified),5.2*
Cc1cc2c(cc1C)NC(c1ccccc1O)C1=C(CC(C)(C)CC1=O)N2 (stereo unspecified),0.96
Cn1ncc(Br)c1NC(=O)c1ccc(Cl)cc1,0.13
CCn1c(SCCOc2ccc(OC)cc2)nc2ccccc21,-1.9
Cn1c(=O)c(/C(N)=N/O)cn(-c2ccccc2)c1=O,0.64
CC(C)(C)NC(=S)NNC(=O)c1ccc(-c2ccc(Cl)cc2)s1,-0.16
CN(C)C(=S)Cc1ccc(Cl)cc1,0.76
SMILES,Dicer inh
COCCOC(=O)C1=C(C)Nc2nc3ccccc3n2C1c1ccc(Cl)cc1 (stereo unspecified),0.02
O=S(=O)(Nc1cccc(-c2cn3ccccc3n2)c1)c1ccc(F)cc1,1.9
CC1=C(C(=O)OCC(C)C)C(c2ccccc2)C2=C(CC(c3ccccc3)CC2=O)N1 (stereo unspecified),3.6*
CC(CC(=O)O/N=C(\N)c1ccc(C(F)(F)F)cc1)S(=O)(=O)c1ccc(Cl)cc1 (stereo unspecified),-2
Cc1ccc(C2Nc3ccccc3NC3=C2C(=O)CC(c2cccs2)C3)cc1 (stereo unspecified),3.2*
C[C@H](N)C(=O)Nc1ccc([N+](=O)[O-])cc1,-0.67
Cc1ccc(OCCSc2nc3ccccc3n2CCO)cc1,-0.89
COc1ccc(C2C(C#N)=C(N)Oc3n[nH]c(-c4ccccc4)c32)c(OC)c1 (stereo unspecified),-4.3
CC(C)n1c(SCC(=O)Nc2ccc(Cl)cc2)nc2cc(C(F)(F)F)ccc21,-0.03
O=c1oc2c(-c3cccc(Cl)c3)cc(O)cc2s1,6.2*
CN1C(=O)C2(/C(=C(/O)c3ccc(Cl)cc3)C(=O)C(=O)N2CCCN2CCOCC2)c2ccccc21 (stereo unspecified),10
CC(=O)N1N=C(c2ccco2)CC1c1cn(-c2ccccc2)nc1-c1cccs1 (stereo unspecified),-1.1
Cc1cc(-c2nn(C)c(=O)c3ccccc23)cc(C)c1OCC(=O)NNC(=O)Nc1ccc(OC(F)(F)F)cc1,-0.6
CCOC(=O)C(C)c1ccc2cc(OC)ccc2c1 (stereo unspecified),4.6*
O=C(Nc1ncnc2oc(-c3ccccc3)c(-c3ccccc3)c12)c1ccco1,2.5
O=C(Cn1cc(C(=O)C2CCCCC2)c2ccccc21)NC1CCCC1,-0.68
CCOC(=O)c1c(N)sc2c1CCC2,-2.8
CC(C)(C)NC(=S)N/N=C/C=N/NC(=S)NC(C)(C)C,4.3*
Nc1c(C(=O)N2CCOCC2)sc2nc(-c3ccccc3)cc(C(F)(F)F)c12,1.1
CN(C)/C=C/C(=O)c1ccc(C#Cc2ccccc2)s1,0.28
CCCC(=O)NNc1ncc(C(=O)OCC)c(C(F)(F)F)n1,2.7
CSc1nc2ccccc2c(=O)n1CCc1ccccc1,-0.42
CCOc1ccc(C2c3c(oc4ccccc4c3=O)C(=O)N2c2nc(C)c(C)s2)cc1 (stereo unspecified),0.15
Fc1ccc(NC(=S)Nc2ccccc2)cc1,-0.31
CCOC(=O)c1c[nH]c2c(OC)cccc2c1=O,1.6
SMILES,Dicer inh
O=C(O)c1cc(-c2cc(C(=O)O)c3ccccc3n2)nc2ccccc12,0.45
Cc1nc(SCc2ccc(C(F)(F)F)cc2)n(C)c(=O)c1Oc1cccc(C(F)(F)F)c1,0.63
CCN1C(=O)C2(/C(=C(/O)c3ccc4c(c3)CC(C)O4)C(=O)C(=O)N2CCN(C)C)c2ccccc21 (stereo unspecified),-1.6
CCOC(=O)Cn1c2ccc(F)cc2c2nc3ccccc3nc21,0.35
Nc1nc(-c2ccc(Br)cc2)cc(C(F)(F)F)n1,0.66
C(=N\Nc1ncnc2sc(-c3ccccc3)cc12)/c1cccs1,1.1
CC(C)OCC(O)Cn1c(NCc2ccco2)nc2c1c(=O)[nH]c(=O)n2C (stereo unspecified),3.9*
Cc1c(S(=O)(=O)NC2CCCCNC2=O)sc2ccc(Cl)cc12 (stereo unspecified),1.3
O=C(c1cnc2cc(-c3ccccc3)nn2c1)c1cc(Br)ccc1O,3.3*
CC(C)(C)CC(C)(C)NC(=O)C(C)(C)C,-0.4
CCSC1=NC(C)(C)Cc2cc(OC)c(OC)cc21,-1
Cn1nc(OCC(=O)NC(C)(C)C)cc1C(F)(F)F,-1
Cc1cccc(OCc2nc(-c3ccccn3)no2)c1,3.5
O=c1c2cnn(-c3ccccc3)c2nc(-c2ccco2)n1-c1ccccc1,-0.43
Cc1ccc(NC(=S)NC(C)(C)C)cc1F,3*
CCOC(=O)c1c(N/N=C/c2cccc(Cl)c2)n[nH]c1C,-0.21
CC(C)(C)c1ccc(S(=O)(=O)N(C(=O)c2cccnc2)c2ccc3oc(=O)sc3c2)cc1,4.6*
Oc1ccccc1-c1nc(/C=C/c2ccc(Cl)cc2)no1,6.7*
Nc1ccccc1SCC(=O)Nc1cccc2nsnc12,-2.1
COc1ccc(Cl)cc1NC(=O)CSCC(=O)O,2.2
Cc1ccc(Cn2c(NCc3ccco3)nc3c2c(=O)n(C)c(=O)n3C)cc1,0.5
C(=N\Nc1ncnc2sc(-c3ccccc3)cc12)/c1ccncc1,2.8
Cc1cc(NNC(=O)Nc2ccc(Cl)cc2)nc2c1c(C)nn2C,0.76
CCOc1ccc(-c2cc(OC(=O)c3ccccc3F)c3c(C)oc(C)c3c(=O)c2)cc1,0.02
COc1ccc(NC(=S)N2N=C3c4ccccc4CCC3C2c2ccc(F)cc2)cc1 (stereo unspecified),0.71
COc1ccc(-c2cc(NS(=O)(=O)c3cccc(F)c3)n(-c3ccc(Cl)c(Cl)c3)n2)cc1,-0.11
COc1cccc(-c2cc(C#N)on2)c1OC,0.66
COC(=O)C1C(c2ccc(O)cc2)C(C(=O)OC)S(=O)(=O)CS1(=O)=O (stereo unspecified),-0.77
CC(=O)COc1nc2c(c(-c3ccco3)c1C#N)CCc1ccccc1-2,243

# Screening data as filed in PubChem.
